# Measurements from PubChem BioAssay (Tox21).
# Records with an inconclusive call do not appear. Entries that show only a call come without a potency. The source made the active and inactive calls. Unless noted, calls come from the whole dose curve; as a rule, active = well fitted curve in the direction sought with a large enough effect in the repeat runs; inconclusive = weak or mixed curves; inactive = no such curve, though single readings can be large; an effect the other way counts as inactive or inconclusive.
# Experiments:
# [1] = qHTS assay to identify small molecule agonists of the sonic hedgehog signaling (Shh) pathway (AID 1259368; calls by dose curve; note: series mostly up to about 92 µM; nearly all actives have a fitted effect of over 15% in size)
# Method in brief: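 NIH/3T3-derived 3T3Gli1-Luc cells carrying a stably integrated Gli1 response element–firefly luciferase reporter were plated, left 4 hr at 37 C, then given compounds in DMSO for 24 hr. Luminescence was read 30 min after adding luciferase reagent.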
# [2] = qHTS assay to identify small molecule antagonists of the sonic hedgehog signaling (Shh) pathway (AID 1259369; calls by dose curve; note: nearly all actives have a fitted effect of over 45% in size; note: potency is the fitted concentration of half-maximal effect)
# Method in brief: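 NIH/3T3-derived 3T3Gli1-Luc cells with stably integrated Gli1-Luc reporter were preincubated 4hr at 37 C, then given compounds in DMSO plus Shh conditioned medium and incubated 24hr. Firefly luciferase luminescence read after 30min reagent at room temperature.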
# [3] = qHTS assay to identify small molecule agonists of the androgen receptor (AR) signaling pathway in the presence of an antagonist - cell viability counter screen (AID 1259379); note: nearly all actives have a fitted effect of over 25% in size; note: potency is the fitted concentration of half-maximal effect
# Method in brief: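 MDA-kb2 human breast carcinoma cells (stable MMTV-luciferase, AR/GR responsive) were seeded 3,000 cells/well, pre-incubated 5 hr at 37C without CO2, then given 3.0uM nilutamide and compounds at 15 concentrations for 16 hr. Viability was read by CellTiter-Fluor fluorescence.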
# [4] = qHTS assay to identify small molecule agonists of the estrogen receptor beta (ER-beta) signaling pathway - cell viability counter screen (AID 1259380); note: nearly all actives have a fitted effect of over 30% in size; note: potency is the fitted concentration of half-maximal effect
# Method in brief: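 ER-beta-UAS-bla HEK293T cells in medium with 2% charcoal-stripped FBS were preincubated 6 hr at 37C, dosed with compound in DMSO for 16 hr, then after the bla read, CellTiter-Glo was added for 30 min at room temperature; luminescence recorded.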
# [5] = qHTS assay to identify small molecule antagonists of the estrogen receptor beta (ER-beta) signaling pathway - cell viability counter screen (AID 1259382); note: nearly all actives have a fitted effect of over 55% in size; note: potency is the fitted concentration of half-maximal effect
# Method in brief: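 ER-beta-UAS-bla HEK293T cells (2,000/well, 2% charcoal-stripped FBS) were pre-incubated 6 hr at 37C, then given compound plus 1nM final 17-beta-estradiol for 16 hr. Viability was read in the same wells by CellTiter-Glo luminescence after 30 min at room temperature.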
# [6] = qHTS assay to identify small molecule agonists or antagonists of the thyroid stimulating hormone receptor (TSHR) signaling pathway - wild type cell line counter screen (AID 1259384; calls by dose curve)
# Method in brief: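 Counter screen in untransfected Hek293: compounds (15-point titration, triplicate) plus phosphodiesterase inhibitor Ro20-1724 added after 18 h plating; 30 min RT. Intracellular cAMP via competitive d2/cryptate immunoassay, 1 h incubation.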
# [7] = target: Thyrotropin receptor (Homo sapiens) (UniProt P16473); experiment: qHTS assay to identify small molecule antagonists of the thyroid stimulating hormone receptor (TSHR) signaling pathway (AID 1259385; calls by dose curve; note: nearly all actives have a fitted effect of over 20% in size; note: potency is the fitted concentration of half-maximal effect)
# Thyrotropin receptor (Homo sapiens), sequence (P16473 whole entry, looked up): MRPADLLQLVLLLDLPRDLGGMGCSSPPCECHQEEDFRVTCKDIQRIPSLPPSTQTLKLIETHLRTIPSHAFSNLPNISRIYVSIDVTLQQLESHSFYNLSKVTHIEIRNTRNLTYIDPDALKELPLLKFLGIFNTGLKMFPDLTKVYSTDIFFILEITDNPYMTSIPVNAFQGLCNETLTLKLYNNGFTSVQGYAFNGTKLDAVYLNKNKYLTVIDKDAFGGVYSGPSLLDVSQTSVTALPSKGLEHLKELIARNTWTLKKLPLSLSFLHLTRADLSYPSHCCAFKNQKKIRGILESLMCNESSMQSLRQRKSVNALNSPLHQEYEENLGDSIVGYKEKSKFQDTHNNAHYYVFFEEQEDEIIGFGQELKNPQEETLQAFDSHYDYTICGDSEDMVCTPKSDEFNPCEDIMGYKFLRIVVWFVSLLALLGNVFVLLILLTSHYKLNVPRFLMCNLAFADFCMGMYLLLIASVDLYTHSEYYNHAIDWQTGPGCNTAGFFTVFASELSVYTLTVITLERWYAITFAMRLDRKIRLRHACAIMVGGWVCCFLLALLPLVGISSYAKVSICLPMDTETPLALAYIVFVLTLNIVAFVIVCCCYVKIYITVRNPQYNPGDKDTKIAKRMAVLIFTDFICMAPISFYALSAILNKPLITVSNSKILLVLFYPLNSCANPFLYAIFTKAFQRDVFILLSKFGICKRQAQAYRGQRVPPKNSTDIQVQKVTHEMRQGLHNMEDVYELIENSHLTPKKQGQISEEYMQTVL
# Method in brief: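 Antagonist mode: compound-treated TSHR-expressing HEK293 cells were stimulated with 1.5 ng/mL TSH (final) in presence of Ro20-1724 for 30 min at RT. HTRF cAMP detection after 1 h; each compound tested at 15 concentrations, triplicate.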
# [8] = qHTS assay to identify small molecule agonists of the estrogen receptor alpha (ER-alpha) signaling pathway in the presence of an antagonist - cell viability counter screen (AID 1259386);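 note: cells exposed to compounds for 22 h at 37 °C before the viability read; nearly all actives have a fitted effect of over 30% in size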; note: potency is the fitted concentration of half-maximal effect
# Method in brief: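 VM7Luc4E2 cells (endogenous full-length ER-alpha, 4×ERE-luciferase) were held 5 days in phenol red-free medium with 10% charcoal-stripped FBS, plated, then given 10.0nM ICI-182,780 and compounds at 15 concentrations for 22hr at 37C; viability read by CellTiter-Fluor fluorescence.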
# [9] = target: Progesterone receptor (Homo sapiens) (UniProt P06401); experiment: qHTS assay to identify small molecule agonists of the progesterone receptor (PR) signaling pathway (AID 1346784; calls by dose curve; note: nearly all actives have a fitted effect of over 30% in size)
# Progesterone receptor (Homo sapiens), sequence (P06401 whole entry, looked up): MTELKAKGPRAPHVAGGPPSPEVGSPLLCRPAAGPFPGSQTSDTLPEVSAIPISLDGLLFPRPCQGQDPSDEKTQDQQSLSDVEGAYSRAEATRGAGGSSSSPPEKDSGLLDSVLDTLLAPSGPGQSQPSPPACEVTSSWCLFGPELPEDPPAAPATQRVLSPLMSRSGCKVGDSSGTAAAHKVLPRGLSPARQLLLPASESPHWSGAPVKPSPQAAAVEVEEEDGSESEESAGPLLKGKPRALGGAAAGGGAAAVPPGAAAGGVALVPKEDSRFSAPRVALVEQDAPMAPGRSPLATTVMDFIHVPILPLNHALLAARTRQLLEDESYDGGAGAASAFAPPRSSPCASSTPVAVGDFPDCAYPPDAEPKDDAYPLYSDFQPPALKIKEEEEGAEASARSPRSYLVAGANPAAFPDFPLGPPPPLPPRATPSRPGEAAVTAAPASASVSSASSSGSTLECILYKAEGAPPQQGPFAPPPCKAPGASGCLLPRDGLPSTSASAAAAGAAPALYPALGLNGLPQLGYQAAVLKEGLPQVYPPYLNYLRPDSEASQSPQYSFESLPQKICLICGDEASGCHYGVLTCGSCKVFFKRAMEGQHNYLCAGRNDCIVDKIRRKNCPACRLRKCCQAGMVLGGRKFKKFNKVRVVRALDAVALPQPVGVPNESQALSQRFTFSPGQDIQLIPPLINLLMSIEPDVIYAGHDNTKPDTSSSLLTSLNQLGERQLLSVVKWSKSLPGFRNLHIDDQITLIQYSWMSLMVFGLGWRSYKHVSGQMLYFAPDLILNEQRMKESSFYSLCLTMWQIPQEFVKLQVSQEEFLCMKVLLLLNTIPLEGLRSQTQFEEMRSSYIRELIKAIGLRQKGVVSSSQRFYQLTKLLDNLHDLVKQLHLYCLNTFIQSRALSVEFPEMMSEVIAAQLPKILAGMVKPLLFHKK
# Method in brief: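 Cells (PR-UAS-bla HEK 293T, GripTite) were plated in assay medium containing 2% charcoal-stripped FBS and incubated 6 hr. Test compounds in DMSO were added for 16 hr at 37C. FRET substrate was then loaded for 2 hr at room temperature before fluorescence reading.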
# [10] = qHTS assay to identify small molecule antagonists of the progesterone receptor (PR) signaling pathway - cell viability counter screen (AID 1346798); note: nearly all actives have a fitted effect of over 50% in size; note: potency is the fitted concentration of half-maximal effect
# Method in brief: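 Counter screen for cytotoxicity: viability of PR-UAS-bla HEK293T cells was measured with CellTiter-Glo luminescence following 16 hr compound exposure in the presence of R5020.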
# [11] = qHTS assay to identify small molecule agonists of the progesterone receptor (PR) signaling pathway - cell viability counter screen (AID 1346799; calls by dose curve; note: nearly all actives have a fitted effect of over 45% in size)
# Method in brief: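 Cells (PR-UAS-bla HEK293T) are plated at 3,000/well in 2% charcoal-stripped FBS medium, rested 6 hr, dosed and incubated 16 hr at 37C. CellTiter-Glo is then added and luminescence measured after 30 min at room temperature.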
# [12] = qHTS assay to identify small molecule agonists of the TGF-beta/Smad signaling pathway - cell viability counter screen (AID 1346829); note: top concentration of the series differs between compounds; nearly all actives have a fitted effect of over 45% in size
# Method in brief: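 Same-well cytotoxicity: CellTiter-Glo added after the 2 hr room-temperature beta-lactamase substrate step, luminescence measured 30 min later; cells had 5 hr of compound at 37 C.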
# [13] = qHTS assay to identify small molecule agonists of the TGF-beta/Smad signaling pathway (AID 1346859; active = well fitted activation curve with a large enough effect in the signal ratio in the repeat runs, not every such curve was filed as active; the % refers to the signal ratio; note: series mostly up to about 77 µM)
# Method in brief: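 Reporter line: HEK 293T with stably integrated SBE-controlled beta-lactamase. Compound exposure lasts 5 hr at 37 C and 5% CO2; substrate loading follows for 2 hr at room temperature, with emission read at 460 and 530 nm.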
# [14] = target: Thyrotropin-releasing hormone receptor (Homo sapiens) (UniProt P34981); experiment: qHTS assay to identify small molecule antagonists of the thyrotropin-releasing hormone receptor (TRHR) signaling pathway (AID 1346877; active = well fitted inhibition curve with a large enough effect in the repeat runs, not every such curve was filed as active; note: series mostly up to about 51 µM)
# Thyrotropin-releasing hormone receptor (Homo sapiens), sequence (P34981 whole entry, looked up): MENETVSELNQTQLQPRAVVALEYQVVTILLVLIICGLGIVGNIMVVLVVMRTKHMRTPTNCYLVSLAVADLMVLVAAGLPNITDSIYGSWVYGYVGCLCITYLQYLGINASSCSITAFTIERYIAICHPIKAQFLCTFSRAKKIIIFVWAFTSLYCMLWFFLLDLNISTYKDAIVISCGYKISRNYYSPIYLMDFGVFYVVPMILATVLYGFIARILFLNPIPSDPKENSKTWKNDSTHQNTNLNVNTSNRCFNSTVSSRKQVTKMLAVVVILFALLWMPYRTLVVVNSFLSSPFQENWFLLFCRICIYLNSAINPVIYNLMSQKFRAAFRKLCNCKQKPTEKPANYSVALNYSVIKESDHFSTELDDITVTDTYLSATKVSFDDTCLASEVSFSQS
# Method in brief: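 TRHR-expressing HEK293 cells were seeded, cultured 18 h at 37 °C, then loaded with calcium dye for 2 h. Compounds were pre-incubated 5 min at room temperature before 1 nM TRH (final) was added, and kinetic fluorescence was recorded for 3 min.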
# [15] = target: Androgen receptor (Homo sapiens) (UniProt P10275); experiment: qHTS assay to identify small molecule agonists of the androgen receptor (AR) signaling pathway in the presence of an antagonist (AID 1259381; calls by dose curve; note: nearly all actives have a fitted effect of over 15% in size)
# Androgen receptor (Homo sapiens), sequence (P10275 whole entry, looked up): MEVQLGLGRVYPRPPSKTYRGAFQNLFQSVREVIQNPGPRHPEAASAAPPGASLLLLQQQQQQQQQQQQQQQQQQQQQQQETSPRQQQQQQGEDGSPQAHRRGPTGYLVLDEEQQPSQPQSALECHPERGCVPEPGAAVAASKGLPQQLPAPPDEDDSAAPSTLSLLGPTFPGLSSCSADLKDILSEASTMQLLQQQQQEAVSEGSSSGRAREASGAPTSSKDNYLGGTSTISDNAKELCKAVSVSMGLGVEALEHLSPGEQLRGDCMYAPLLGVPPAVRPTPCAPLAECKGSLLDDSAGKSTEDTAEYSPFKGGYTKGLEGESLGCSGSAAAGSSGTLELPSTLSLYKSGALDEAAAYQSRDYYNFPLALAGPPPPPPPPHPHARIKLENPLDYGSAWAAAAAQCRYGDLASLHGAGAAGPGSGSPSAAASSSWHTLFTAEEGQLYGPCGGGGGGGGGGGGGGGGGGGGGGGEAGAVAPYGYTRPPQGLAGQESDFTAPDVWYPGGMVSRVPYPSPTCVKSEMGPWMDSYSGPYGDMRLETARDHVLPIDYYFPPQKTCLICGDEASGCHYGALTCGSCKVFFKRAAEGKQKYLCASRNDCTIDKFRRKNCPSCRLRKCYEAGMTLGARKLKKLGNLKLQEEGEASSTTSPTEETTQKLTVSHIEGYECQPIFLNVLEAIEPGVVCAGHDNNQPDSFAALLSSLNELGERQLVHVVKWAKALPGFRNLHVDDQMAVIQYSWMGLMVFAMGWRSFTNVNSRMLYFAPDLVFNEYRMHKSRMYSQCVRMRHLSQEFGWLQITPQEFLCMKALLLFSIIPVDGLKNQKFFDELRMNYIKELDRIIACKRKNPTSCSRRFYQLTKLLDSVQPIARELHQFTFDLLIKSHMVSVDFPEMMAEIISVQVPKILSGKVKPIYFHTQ
# Method in brief: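 MDA-kb2 human breast carcinoma cells carrying an MMTV-luciferase reporter (AR- and GR-responsive) were treated with compounds at 15 concentrations plus 3.0uM final nilutamide for 16hr at 37C without CO2; luminescence was read after ONE-Glo addition.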
# [16] = target: Estrogen receptor (Homo sapiens) (UniProt P03372); experiment: qHTS assay to identify small molecule agonists of the estrogen receptor alpha (ER-alpha) signaling pathway in the presence of an antagonist (AID 1259383; calls by dose curve; note: top concentration of the series differs between compounds; nearly all actives have a fitted effect of over 15% in size)
# Estrogen receptor (Homo sapiens), sequence (P03372 whole entry, looked up): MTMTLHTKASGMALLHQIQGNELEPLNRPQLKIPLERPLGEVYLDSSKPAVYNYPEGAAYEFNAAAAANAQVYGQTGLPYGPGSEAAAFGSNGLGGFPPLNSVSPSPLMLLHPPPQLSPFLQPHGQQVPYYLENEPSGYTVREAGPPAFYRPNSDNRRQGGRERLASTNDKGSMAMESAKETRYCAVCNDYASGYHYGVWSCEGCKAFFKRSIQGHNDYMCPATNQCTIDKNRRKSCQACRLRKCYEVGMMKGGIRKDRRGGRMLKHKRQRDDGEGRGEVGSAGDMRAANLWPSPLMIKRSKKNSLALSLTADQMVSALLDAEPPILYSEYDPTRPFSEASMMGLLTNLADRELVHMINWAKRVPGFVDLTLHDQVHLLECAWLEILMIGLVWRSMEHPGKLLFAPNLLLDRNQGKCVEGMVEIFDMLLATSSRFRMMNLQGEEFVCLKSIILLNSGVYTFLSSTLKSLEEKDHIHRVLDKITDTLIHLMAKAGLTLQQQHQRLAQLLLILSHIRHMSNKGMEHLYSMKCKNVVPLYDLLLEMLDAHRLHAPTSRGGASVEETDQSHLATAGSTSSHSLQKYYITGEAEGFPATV
# Method in brief: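 VM7Luc4E2 cells (endogenous full-length ER-alpha, 4×ERE-luciferase) were precultured 5 days in phenol red-free medium with 10% charcoal-stripped FBS, given 10.0nM ICI-182,780 (final), then treated with compounds at 15 concentrations for 22hr at 37C; luminescence read with ONE-Glo.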
# [17] = target: Progesterone receptor (Homo sapiens) (UniProt P06401); experiment: qHTS assay to identify small molecule antagonists of the progesterone receptor (PR) signaling pathway (AID 1346795; active = well fitted inhibition curve with a large enough effect in the signal ratio in the repeat runs, not every such curve was filed as active; the % refers to the signal ratio; note: potency is the fitted concentration of half-maximal effect)
# Method in brief: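 Antagonist mode: compounds tested against 1 nM (final) promegestone stimulation in HEK293T cells expressing PR-UAS-bla reporter, 16 hr at 37C, 5% CO2; beta-lactamase activity detected via B/G FRET substrate after 2 hr at room temperature.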
# [18] = qHTS assay to identify small molecule antagonists of the TGF-beta/Smad signaling pathway - cell viability counter screen (AID 1346824); note: nearly all actives have a fitted effect of over 50% in size
# Method in brief: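 Cytotoxicity counter-screen run in the same wells as the beta-lactamase Smad reporter read: CellTiter-Glo luminescence after 30 min at room temperature. HEK 293T SBE-bla cells had 5 hr compound exposure at 37 C with TGF-beta1 (0.25 ng/mL stock).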
# [19] = target: Estrogen receptor beta (Homo sapiens) (UniProt Q92731); experiment: qHTS assay to identify small molecule antagonists of the estrogen receptor beta (ER-beta) signaling pathway (AID 1259378; active = well fitted inhibition curve with a large enough effect in the signal ratio in the repeat runs, not every such curve was filed as active; the % refers to the signal ratio)
# Estrogen receptor beta (Homo sapiens), sequence (Q92731 whole entry, looked up): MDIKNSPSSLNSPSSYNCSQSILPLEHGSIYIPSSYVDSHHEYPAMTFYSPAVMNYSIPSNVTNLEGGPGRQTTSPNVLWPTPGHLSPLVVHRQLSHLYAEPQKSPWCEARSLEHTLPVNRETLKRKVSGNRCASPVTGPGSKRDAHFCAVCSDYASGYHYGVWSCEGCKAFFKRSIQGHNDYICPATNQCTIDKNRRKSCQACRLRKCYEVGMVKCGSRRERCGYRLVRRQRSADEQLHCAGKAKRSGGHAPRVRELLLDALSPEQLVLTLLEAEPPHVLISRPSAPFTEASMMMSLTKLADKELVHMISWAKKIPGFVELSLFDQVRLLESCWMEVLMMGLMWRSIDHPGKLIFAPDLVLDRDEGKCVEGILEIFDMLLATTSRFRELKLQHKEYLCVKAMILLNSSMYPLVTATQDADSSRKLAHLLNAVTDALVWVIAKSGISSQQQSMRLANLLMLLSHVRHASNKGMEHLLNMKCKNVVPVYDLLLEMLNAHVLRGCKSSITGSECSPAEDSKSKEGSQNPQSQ
# Method in brief: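 Antagonist mode: compounds added to beta-lactamase reporter HEK293T ER-beta-UAS cells stimulated with E2 (1nM final), 16 hr at 37C. LiveBLAzer B/G FRET substrate, 2 hours room temperature, fluorescence read-out.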
SMILES,Potency [1],Potency [2],Potency [3],Potency [4],Potency [5],outcome [6],Potency [7],Potency [8],Potency [9],Potency [10],Potency [11],Potency [12],Potency [13],outcome [14],Potency [15],Potency [16],Potency [17],Potency [18],Potency [19]
C[C@@]12CCC[C@H]1[C@@H]1CC[C@H]3C[C@@H](O)CC[C@]3(C)[C@H]1CC2,inactive,23.7 µM (active),inactive,inactive,inactive,inactive,inactive,inactive,inactive,26.6 µM (active),inactive,inactive,inactive,inactive,,,,,
O=C1c2ccccc2C(=O)c2c(O)c(O)cc(O)c21,inactive,inactive,30.6 µM (active),inactive,inactive,inactive,inactive,30.6 µM (active),inactive,inactive,,inactive,inactive,inactive,inactive,inactive,inactive,inactive,
CC1(C)S[C@@H]2[C@H](NC(=O)C(c3ccccc3)S(=O)(=O)O)C(=O)N2[C@H]1C(=O)O (stereo partly specified),inactive,inactive,inactive,inactive,inactive,inactive,inactive,inactive,inactive,,inactive,inactive,inactive,inactive,,inactive,inactive,inactive,
CC(C)C=O,inactive,inactive,inactive,inactive,,inactive,inactive,inactive,inactive,inactive,inactive,inactive,inactive,inactive,,,inactive,inactive,inactive
CC(C)C[C@H](NC(=O)[C@H](CCc1ccccc1)NC(=O)CN1CCOCC1)C(=O)N[C@@H](Cc1ccccc1)C(=O)N[C@@H](CC(C)C)C(=O)[C@@]1(C)CO1,inactive,0.0119 µM (active),1.19 µM (active),0.266 µM (active),,inactive,inactive,inactive,,inactive,,inactive,inactive,inactive,,inactive,,inactive,
NC1[C@H]2CN(c3nc4c(cc3F)c(=O)c(C(=O)O)cn4-c3ccc(F)cc3F)C[C@@H]12 (stereo partly specified),inactive,29.8 µM (active),inactive,inactive,inactive,inactive,inactive,inactive,,,inactive,inactive,inactive,inactive,inactive,inactive,,,
CC(C)COCC(CN(Cc1ccccc1)c1ccccc1)N1CCCC1 (stereo unspecified),inactive,26.6 µM (active),26.6 µM (active),29.8 µM (active),21.1 µM (active),,,inactive,,,,,,inactive,,inactive,29.8 µM (active),,
CCC(C)COC(C)=O (stereo unspecified),inactive,inactive,inactive,inactive,inactive,inactive,,inactive,,inactive,inactive,inactive,inactive,,,inactive,inactive,inactive,
O=C1c2ccccc2C(=O)C1c1nc2ccccc2c(Br)c1O,inactive,inactive,,inactive,inactive,inactive,inactive,inactive,inactive,inactive,inactive,inactive,,inactive,,,,inactive,inactive
CCOc1ccccc1O[C@H](c1ccccc1)[C@H]1CNCCO1,inactive,inactive,inactive,inactive,inactive,inactive,inactive,inactive,,inactive,,inactive,inactive,,,inactive,inactive,inactive,
C=COCC(C)C,inactive,inactive,inactive,inactive,,inactive,,,,inactive,inactive,,inactive,inactive,,inactive,,inactive,
CCOC(=O)c1ccc(OCCN2C[C@H](O)[C@@H](O)[C@H](O)[C@H]2CO)cc1,inactive,inactive,inactive,inactive,inactive,inactive,inactive,inactive,inactive,inactive,inactive,inactive,inactive,inactive,,inactive,inactive,,
COc1cc(Nc2c(C#N)cnc3cc(OCCCN4CCN(C)CC4)c(OC)cc23)c(Cl)cc1Cl,inactive,13.3 µM (active),29.8 µM (active),33.5 µM (active),inactive,inactive,13.3 µM (active),,inactive,inactive,,inactive,inactive,,,,11.9 µM (active),inactive,
